Source: the supplement of paper PMC6609913
Counter-ions that a name gives are not always drawn. ± gives the standard deviation of the averaged measurements. The full ranking holds about 1,300 compounds; the median of “normalised cell viability” is about 1, and the lowest 2% start at about 0.14. Many of the other results were omitted from the sample, so the lowest values are more common in it than they were.

Test system: V-C8 (BRCA2-deficient hamster cells)
Test: normalised cell viability (fraction of plate median); higher = more viable cells (less toxic)
Conditions: 5 µM
Outline: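 Library drugs, held as 10 mM stocks in DMSO, were diluted to 5 μM in 100 μl medium and added to 96-well plates of V-C8 hamster cells, either lacking BRCA2 or with BRCA2 restored, 24 h after seeding. Plates ran for 3 days (screen 1) or 6 days (screen 2), alongside solvent-only wells. Viability came from a resazurin readout, median-plate normalised, as the mean of triplicate wells.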

Question: Which results are given for CCN(CC)CCCC(C)Nc1c2ccc(Cl)cc2nc2ccc(OC)cc12 (stereo not drawn) [Quinacrine dihydrochloride dihydrate]?
Answer: normalised cell viability (treatment time: 3 days): 0.123 ± 0.011; normalised cell viability (treatment time: 6 days): 0.108 ± 0.009

Question: Which results are given for COc1cc(NS(=O)(=O)c2ccc(N)cc2)ncn1 [Sulfamonomethoxine]?
Answer: normalised cell viability (treatment time: 3 days): 1.02 ± 0.057; normalised cell viability (treatment time: 6 days): 1.05 ± 0.031

Question: c1ccc(CNc2ncnc3nc[nH]c23)cc1 [Aminopurine, 6-benzyl] was tested. Which normalised cell viability (treatment time: 3 days) did it give?
Answer: 0.947 ± 0.1

Question: And the normalised cell viability (treatment time: 6 days)?
Answer: 0.94 ± 0.075

Question: CCN(CC)CCOC(=O)C(c1ccccc1)C1CCCCC1 (configuration not stated) [Drofenine hydrochloride] was tested. Which normalised cell viability (treatment time: 3 days) did it give?
Answer: 1.02 ± 0.038

Question: What about the normalised cell viability (treatment time: 6 days) of the same molecule?
Answer: 1.02 ± 0.07

Question: What does the source list for CN1CCCN=C1/C=C/c1cccs1 [Pyrantel tartrate]?
Answer: normalised cell viability (treatment time: 3 days): 1.06 ± 0.019; normalised cell viability (treatment time: 6 days): 1.02 ± 0.079

Question: What does the source list for COc1cc([C@@H]2c3cc4c(cc3[C@@H](O[C@@H]3O[C@@H]5CO[C@@H](C)O[C@H]5[C@H](O)[C@H]3O)[C@H]3COC(=O)[C@H]23)OCO4)cc(OC)c1O [Etoposide]?
Answer: normalised cell viability (treatment time: 3 days): 0.155 ± 0.0057; normalised cell viability (treatment time: 6 days): 0.133 ± 0.017

Question: For CC(C)NCC(O)c1ccc(O)c(O)c1 (single isomer, unassigned; (+)) [(+)-Isoproterenol (+)-bitartrate salt], which normalised cell viability (treatment time: 3 days) is on record?
Answer: 1.028 ± 0.0063

Question: What about the normalised cell viability (treatment time: 6 days) of the same molecule?
Answer: 0.926 ± 0.063

Question: How did the normalised cell viability (treatment time: 3 days) turn out when CC(=C(CCO)SSCC1CCCO1)N(C=O)Cc1cnc(C)nc1N (stereo in doubt) [Fursultiamine Hydrochloride] was run?
Answer: 1.03 ± 0.025

Question: What about the normalised cell viability (treatment time: 6 days) of the same molecule?
Answer: 1.03 ± 0.0084

Question: For CCCOc1ccc2[nH]c(NC(=O)OC)nc2c1 [Oxibendazol], which normalised cell viability (treatment time: 3 days) is on record?
Answer: 0.185 ± 0.0067

Question: And the normalised cell viability (treatment time: 6 days)?
Answer: 0.183 ± 0.0049

Question: Which results are given for CC(=O)O[C@H]1C(=O)[C@@]2(C)[C@H]([C@H](OC(=O)c3ccccc3)[C@]3(O)C[C@H](OC(=O)[C@H](O)[C@@H](NC(=O)c4ccccc4)c4ccccc4)C(C)=C1C3(C)C)[C@]1(OC(C)=O)CO[C@@H]1C[C@@H]2O [Paclitaxel]?
Answer: normalised cell viability (treatment time: 3 days): 0.193 ± 0.01; normalised cell viability (treatment time: 6 days): 0.199 ± 0.0046

Question: What does the source list for Cc1ncc([N+](=O)[O-])n1CCO [Metronidazole]?
Answer: normalised cell viability (treatment time: 3 days): 0.914 ± 0.088; normalised cell viability (treatment time: 6 days): 1.04 ± 0.058

Question: For C#CCN(C)CCCOc1ccc(Cl)cc1Cl [Clorgyline hydrochloride], which normalised cell viability (treatment time: 3 days) is on record?
Answer: 1.11 ± 0.063

Question: And the normalised cell viability (treatment time: 6 days)?
Answer: 1.019 ± 0.0054

Question: Which normalised cell viability (treatment time: 3 days) does the source give for Nc1ccc(S(=O)(=O)Nc2ccnn2-c2ccccc2)cc1 [Sulfaphenazole] here?
Answer: 1.01 ± 0.011

Question: And the normalised cell viability (treatment time: 6 days)?
Answer: 1.03 ± 0.031

Question: For Cc1ccccc1C(OCCN(C)C)c1ccccc1 (configuration not stated) [Orphenadrine hydrochloride], which normalised cell viability (treatment time: 3 days) is on record?
Answer: 1.05 ± 0.14

Question: And the normalised cell viability (treatment time: 6 days)?
Answer: 0.964 ± 0.14

Question: How did the normalised cell viability (treatment time: 3 days) turn out when CCOc1ccc2c(c1)C(C)=CC(C)(C)N2 [Ethoxyquin] was run?
Answer: 0.883 ± 0.014

Question: What about the normalised cell viability (treatment time: 6 days) of the same molecule?
Answer: 1.2 ± 0.26

Question: COc1cccc2c1C(=O)c1c(O)c3c(c(O)c1C2=O)C[C@@](O)(C(=O)CO)C[C@@H]3O[C@H]1C[C@H](N)[C@@H](O)[C@H](C)O1 [Epirubicin hydrochloride] was tested. Which normalised cell viability (treatment time: 3 days) did it give?
Answer: 0.123 ± 0.013

Question: What about the normalised cell viability (treatment time: 6 days) of the same molecule?
Answer: 0.163 ± 0.016

Question: With Cc1cc(/C=C/c2ccc3cc(N(C)C)ccc3[n+]2C)c(C)n1-c1ccccc1 [Pyrvinium pamoate] as the molecule, how does the normalised cell viability (treatment time: 3 days) read?
Answer: 0.132 ± 0.0063

Question: What about the normalised cell viability (treatment time: 6 days) of the same molecule?
Answer: 0.172 ± 0.012

Question: Which results are given for N#Cc1ccc(C2CCCc3cncn32)cc1 (configuration not stated) [Fadrozole hydrochloride]?
Answer: normalised cell viability (treatment time: 3 days): 1.01 ± 0.087; normalised cell viability (treatment time: 6 days): 0.97 ± 0.079

Question: With COC(=O)Nc1nc2cc(C(=O)c3ccccc3)ccc2[nH]1 [Mebendazole] as the molecule, how does the normalised cell viability (treatment time: 3 days) read?
Answer: 0.164 ± 0.0056

Question: What about the normalised cell viability (treatment time: 6 days) of the same molecule?
Answer: 0.13 ± 0.0086

Question: What does the source list for CC(C)Cn1cnc2c(N)nc3ccccc3c21 [Imiquimod]?
Answer: normalised cell viability (treatment time: 3 days): 1.11 ± 0.044; normalised cell viability (treatment time: 6 days): 1.02 ± 0.064

Question: What does the source list for Cc1cc(N)c2ccccc2[n+]1CCCCCCCCCC[n+]1c(C)cc(N)c2ccccc21 [Dequalinium dichloride]?
Answer: normalised cell viability (treatment time: 3 days): 0.171 ± 0.0032; normalised cell viability (treatment time: 6 days): 0.162 ± 0.013

Question: Which normalised cell viability (treatment time: 3 days) does the source give for NNc1nncc2ccccc12 [Hydralazine hydrochloride] here?
Answer: 0.9847 ± 0.0028

Question: And the normalised cell viability (treatment time: 6 days)?
Answer: 1.03 ± 0.027

Question: What does the source list for CC(C)n1c(/C=C/C(O)CC(O)CC(=O)O)c(-c2ccc(F)cc2)c2ccccc21 (stereo not drawn) [Fluvastatin sodium salt]?
Answer: normalised cell viability (treatment time: 3 days): 0.121 ± 0.0047; normalised cell viability (treatment time: 6 days): 0.156 ± 0.004

Question: How did the normalised cell viability (treatment time: 3 days) turn out when CC[C@H](C)[C@H](N)C1=N[C@H](C(=O)N[C@@H](CC(C)C)C(=O)N[C@H](CCC(=O)O)C(=O)N[C@H](C(=O)N[C@H]2CCCCNC(=O)[C@H](CC(N)=O)NC(=O)[C@@H](CC(=O)O)NC(=O)[C@H](Cc3cnc[nH]3)NC(=O)[C@@H](Cc3ccccc3)NC(=O)[C@H]([C@@H](C)CC)NC(=O)[C@@H](CCCN)NC2=O)[C@@H](C)CC)CS1 [Bacitracin] was run?
Answer: 1.05 ± 0.02

Question: And the normalised cell viability (treatment time: 6 days)?
Answer: 0.983 ± 0.061

Question: What does the source list for Nc1c2ccccc2nc2ccccc12 [Aminacrine]?
Answer: normalised cell viability (treatment time: 3 days): 0.127 ± 0.015; normalised cell viability (treatment time: 6 days): 0.164 ± 0.015

Question: Which results are given for CCOC(=O)OC(C)OC1=C(C(=O)Nc2ccccn2)N(C)S(=O)(=O)c2ccccc21 (stereo not drawn) [Ampiroxicam]?
Answer: normalised cell viability (treatment time: 3 days): 1.03 ± 0.055; normalised cell viability (treatment time: 6 days): 1.02 ± 0.041

Question: How did the normalised cell viability (treatment time: 3 days) turn out when CCN(CC)CCOC(=O)C(Cc1cccc2ccccc12)CC1CCCO1 (configuration not stated) [Nafronyl oxalate] was run?
Answer: 0.1613 ± 0.00033

Question: What about the normalised cell viability (treatment time: 6 days) of the same molecule?
Answer: 0.14 ± 0.0088

Question: With COC(=O)Nc1nc2cc([S+]([O-])c3ccccc3)ccc2[nH]1 (configuration not stated) [Oxfendazol] as the molecule, how does the normalised cell viability (treatment time: 3 days) read?
Answer: 0.712 ± 0.076

Question: What about the normalised cell viability (treatment time: 6 days) of the same molecule?
Answer: 0.775 ± 0.014

Question: What does the source list for NCc1ccccc1CC(=O)N[C@@H]1C(=O)N2C(C(=O)O)=C(CSc3nnnn3CC(=O)O)CS[C@H]12 [Ceforanide]?
Answer: normalised cell viability (treatment time: 3 days): 1.02 ± 0.073; normalised cell viability (treatment time: 6 days): 1.21 ± 0.22

Question: What does the source list for NCCCC(O)(P(=O)(O)O)P(=O)(O)O [Alendronate sodium]?
Answer: normalised cell viability (treatment time: 3 days): 0.709 ± 0.1; normalised cell viability (treatment time: 6 days): 0.515 ± 0.033

Question: How did the normalised cell viability (treatment time: 3 days) turn out when CCN(CCO)CCCC(C)Nc1ccnc2cc(Cl)ccc12 (stereo not drawn) [Hydroxychloroquine sulfate] was run?
Answer: 0.365 ± 0.05

Question: What about the normalised cell viability (treatment time: 6 days) of the same molecule?
Answer: 0.524 ± 0.048

Question: COc1cccc2c1C(=O)c1c(O)c3c(c(O)c1C2=O)C[C@@](O)(C(C)=O)C[C@@H]3O[C@H]1C[C@H](N)[C@H](O)[C@H](C)O1 [Daunorubicin hydrochloride] was tested. Which normalised cell viability (treatment time: 3 days) did it give?
Answer: 0.141 ± 0.011

Question: And the normalised cell viability (treatment time: 6 days)?
Answer: 0.124 ± 0.0055

Question: For C=C[C@H]1CN2CC[C@H]1C[C@@H]2[C@@H](O)c1ccnc2ccc(OC)cc12 [Quinidine hydrochloride monohydrate], which normalised cell viability (treatment time: 3 days) is on record?
Answer: 0.997 ± 0.0082

Question: And the normalised cell viability (treatment time: 6 days)?
Answer: 0.876 ± 0.16

Question: For O=C(O)Cc1cc(I)c(Oc2ccc(O)c(I)c2)c(I)c1 [Tiratricol, 3,3',5-triiodothyroacetic acid], which normalised cell viability (treatment time: 3 days) is on record?
Answer: 0.981 ± 0.023

Question: What about the normalised cell viability (treatment time: 6 days) of the same molecule?
Answer: 1.03 ± 0.032

Question: Which results are given for Cc1ccc(S(=O)(=O)NC(=O)NN2CC3CCCC3C2)cc1 (stereo not drawn) [Gliclazide]?
Answer: normalised cell viability (treatment time: 3 days): 1.04 ± 0.049; normalised cell viability (treatment time: 6 days): 0.979 ± 0.091

Question: Which results are given for CC(C)NCC(O)c1ccc(O)c(O)c1 (single isomer, unassigned; (-)) [(-)-Isoproterenol hydrochloride]?
Answer: normalised cell viability (treatment time: 3 days): 1 ± 0.035; normalised cell viability (treatment time: 6 days): 0.952 ± 0.015
